In the library only some 1.5% were active in any assay of this set; here they are far more common.
AI-2 QS modul = Vibrio harveyi AI-2 quorum sensing modulation | AID 2094 | Vibrio harveyi JMH597 AI-2 luminescence/OD600 ratio, 9 h; active compounds read low; strain lacks LuxN and CqsS sensors; 0 = neutral-control median | 300,000 tested, 0.4% active | activity change, % at 7.5 µM; in the data active means activity change below about -75%, passing the limit was not always enough; inconclusive means no clear call, values can overlap the other calls;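 further: luminescence divided by OD600 gain over 9 h not by final OD600 alone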
ARNT-TACC3 inh = disrupts binding between human ARNT and TACC3; AlphaScreen His-ARNT PAS-B/GST-TACC3 binding, luminescence; TACC3 fragment carries E629A point mutation; 390,000 tested, 0.66% active; inhibition, % at 9.99 µM;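 active means mean inhibition of replicates at least 50% and at least half of replicates each reaching 50%; inconclusive means half or more replicates reach 50% but mean below 50%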
sPLA2-III inh = Blocks human group III sPLA2 activity; Q9NZ20; QFRET BODIPY PC-A2 liposome hydrolysis, fluorescence; inhibition, % at 12.2 µM; 370,000 tested, 0.56% active; AID 743126;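 active means inhibition above mean plus 3 SD of compounds lying within the high and low control bounds, cut at about 19% in these data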
Target sequence (Q9NZ20 whole entry, looked up): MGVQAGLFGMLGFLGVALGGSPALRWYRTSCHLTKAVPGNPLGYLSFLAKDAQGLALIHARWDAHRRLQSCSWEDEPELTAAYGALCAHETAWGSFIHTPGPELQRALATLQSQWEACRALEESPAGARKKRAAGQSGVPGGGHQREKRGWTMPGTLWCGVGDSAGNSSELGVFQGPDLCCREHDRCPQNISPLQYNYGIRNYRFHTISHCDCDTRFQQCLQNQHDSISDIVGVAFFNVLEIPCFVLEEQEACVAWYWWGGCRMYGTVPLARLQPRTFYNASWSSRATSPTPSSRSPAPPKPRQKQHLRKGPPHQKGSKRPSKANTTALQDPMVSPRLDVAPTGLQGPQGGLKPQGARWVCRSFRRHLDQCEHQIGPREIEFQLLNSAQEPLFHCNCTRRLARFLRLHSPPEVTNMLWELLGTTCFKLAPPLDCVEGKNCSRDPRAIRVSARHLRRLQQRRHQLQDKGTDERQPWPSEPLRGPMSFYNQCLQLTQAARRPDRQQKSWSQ
Rin1 Abl inh = inhibitors of human Rin1-Abl protein interaction; P00519+Q13671; TR-FRET Rin1/Abl binding, biochemical; inhibition, % at 7.35 µM; 360,000 tested, 0.4% active; AID 588664; in the data active means inhibition above about 5%, passing the limit was not always enough
sPLA2 confirm = human GIII-sPLA2 inhibition, confirmation; shares compounds with sPLA2-III inh; recombinant hGIII-sPLA2, BODIPY PC-A2 QFRET fluorescence; inhibition, % at 12.2 µM; 2,000 tested, 34% active; AID 743280;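 active means mean inhibition across triplicates above the hit cutoff set in the earlier primary screen, cut at about 19% in these data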
BODIPY interf = 535nm fluorescence interference, HGIII-sPLA2 counter-screen | shares compounds with sPLA2-III inh | BODIPY FL product fluorescence interference, QFRET | inhibition, % at 12.2 µM | 2,000 tested, 8.5% active | AID 743282;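 active means average inhibition above the solvent-only control mean plus 3 SD, cut at about 6% in these data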
BODIPY interf DR = counter-screen for HGIII-sPLA2 inhibitors: 535nm fluorescence interference, dose response. shares compounds with sPLA2-III inh. BODIPY FL product fluorescence interference, cell-free. IC50, µM. 240 tested, under 10 active;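 active means IC50 at or below 10 µM; inactive means IC50 above 10 µM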
Large screens that a line does not name were inactive (follow-up assays come after a bar, where shown).

S=c1[nH]nc(CCc2ccccc2)n1-c1ccc(Cl)cc1	sPLA2-III inh 23.8 | sPLA2 confirm 32.2 | BODIPY interf inactive | BODIPY interf DR inactive
CCn1c(-c2ccccc2)c[nH]c1=S	none
Cc1ccc(S(=O)(=O)N[C@@H]2CCCN(Cc3ccc(OCCO)cc3)C2)cc1	none (no result: AI-2 QS modul, sPLA2-III inh, Rin1 Abl inh)
O=S(=O)(O)c1nc2ccccc2n1Cc1ccccc1	sPLA2-III inh 19.8 (no result: ARNT-TACC3 inh) | sPLA2 confirm inactive | BODIPY interf inactive
CC(C)(C)NC(=S)NNC(=O)c1ccncc1	sPLA2-III inh 23 | sPLA2 confirm inactive | BODIPY interf inactive
Cc1ccccc1CSCC(=O)NNC(=S)NCC1CCCO1 (stereo not drawn)	sPLA2-III inh 23.9 (no result: ARNT-TACC3 inh) | sPLA2 confirm inactive | BODIPY interf inactive
O=C(COC(=O)Cn1cnc2ccccc21)Nc1cccc([N+](=O)[O-])c1	none
Cc1ccc(NC(=O)NC(=S)NC(=O)c2ccccc2)cc1	sPLA2-III inh 23 | sPLA2 confirm inactive | BODIPY interf inactive
COc1ccc(NC(=O)Nc2cccc3c2O[C@H](CN(C)C(=O)Nc2ccc4c(c2)OCO4)[C@H](C)CN([C@H](C)CO)C3=O)cc1	none (no result: AI-2 QS modul, sPLA2-III inh, Rin1 Abl inh)
Cc1nn(C)c(C(=O)NNC(=S)NC2CCCCC2)c1Br	sPLA2-III inh 22.7 | sPLA2 confirm 21.7 | BODIPY interf inactive
COc1ccc2c(c1)OC[C@H]1[C@H]2N2C(=O)c3cc(OC)c(OC)cc3NC(=O)[C@@]2(C)[C@H]1c1ccccc1	sPLA2-III inh 31 (no result: AI-2 QS modul) | sPLA2 confirm inactive | BODIPY interf inactive
COc1cc(C(=O)NNC(=S)NC(=O)c2ccc(F)cc2)cc(OC)c1OC	none
CCOc1ccc(C2OCCC(C)O2)cc1OC (stereo not drawn)	sPLA2-III inh 19.9 (no result: AI-2 QS modul) | sPLA2 confirm inactive | BODIPY interf inactive
COc1ccccc1C(=O)NC(=O)COC(=O)c1nccnc1N	none (no result: AI-2 QS modul)
Cc1ccc(-c2cnc(N)n2C)cc1C	ARNT-TACC3 inh 63.1, sPLA2-III inh 19.8 | sPLA2 confirm inactive | BODIPY interf inactive
COc1c(O)c(O)c2oc(-c3ccccc3)cc(=O)c2c1OC	sPLA2-III inh 31.9 | sPLA2 confirm inactive | BODIPY interf inactive
CC(=O)Nc1ccc(NC(=S)NC(=O)c2ccc([N+](=O)[O-])cc2)cc1	sPLA2-III inh 23.8 | sPLA2 confirm inactive | BODIPY interf inactive
COc1ccc(S(=O)(=O)N[C@H]2C=C[C@H](CC(=O)N3CCN(c4ccccc4)CC3)O[C@H]2CO)cc1	none (no result: AI-2 QS modul, sPLA2-III inh, Rin1 Abl inh)
CCC(CC)c1nnc(NC(=O)CCCN2C(=O)c3ccccc3C2=O)s1	none (no result: ARNT-TACC3 inh)
O=C(N/N=C/c1cccnc1)c1ccccc1[N+](=O)[O-]	sPLA2-III inh 19 | sPLA2 confirm inactive | BODIPY interf inactive
Cc1ccc(C)c(N2CCN(C(=O)CCCN3C(=S)NC(C)(C)CC3C)CC2)c1 (stereo not drawn)	sPLA2-III inh 21.9 | sPLA2 confirm 20.9 | BODIPY interf inactive
CCC(Sc1nc2ccccc2s1)C(=O)Nc1nnc(C)s1 (stereo not drawn)	sPLA2-III inh 19.3 | sPLA2 confirm inactive | BODIPY interf inactive
COc1ccc(NC(=O)CSc2nnc3ccc(-c4cccnc4)nn23)cc1OC	none
Cc1cc(C)c(C#N)c(SCC(=O)N(CCC#N)c2ccc3c(c2)OCCO3)n1	none (no result: AI-2 QS modul)
CC(C)C1COC(c2cccn2Cc2ccccc2Cl)=N1 (stereo not drawn)	none (no result: ARNT-TACC3 inh)
O=C(NC(=S)NNC(=O)c1ccccc1O)c1ccc(F)cc1	ARNT-TACC3 inh 18.7, sPLA2-III inh 35.4 | sPLA2 confirm 31.4 | BODIPY interf inactive
c1csc(-c2nnc(NC3CCCCC3)c3ccccc23)c1	sPLA2-III inh 20.7 (no result: ARNT-TACC3 inh) | sPLA2 confirm inactive | BODIPY interf inactive
Cc1cccc2sc(NNC(=O)c3ccc(S(=O)(=O)N4CCCC(C)C4)cc3)nc12 (stereo not drawn)	sPLA2-III inh 34 | sPLA2 confirm 38 | BODIPY interf inactive | BODIPY interf DR inactive
Cc1ccc(C(=O)NNC(=S)NC(=O)c2ccco2)cc1	AI-2 QS modul inconclusive, sPLA2-III inh 22 | sPLA2 confirm 32 | BODIPY interf inactive | BODIPY interf DR inactive
CC(=O)Nc1ccc(NC(=S)NC(=O)c2ccc(-c3ccccc3)cc2)cc1	none (no result: ARNT-TACC3 inh)
C[C@@H]1CCCCO[C@H](CN(C)S(=O)(=O)c2ccc(F)cc2)[C@@H](C)CN([C@@H](C)CO)C(=O)c2cc(NC(=O)CCCN(C)C)ccc2O1	none (no result: AI-2 QS modul, sPLA2-III inh, Rin1 Abl inh)
CC(NC(=O)Cc1ccccc1[N+](=O)[O-])c1ccccc1 (stereo not drawn)	sPLA2-III inh 22.7 (no result: ARNT-TACC3 inh, Rin1 Abl inh) | sPLA2 confirm inactive | BODIPY interf inactive
O=C(NCCc1ccc(Cl)cc1)C1CCC(=O)N(C2CCCCCC2)C1 (stereo not drawn)	none
CCOC(=O)NC(Cc1c[nH]c2ccccc12)C(=O)NCCc1ccc(S(N)(=O)=O)cc1 (stereo not drawn)	none
Cc1ccc(Cn2cccc2C2=NC(C)CO2)cc1 (stereo not drawn)	sPLA2-III inh 21 | sPLA2 confirm inactive | BODIPY interf inactive
COc1cccc(-c2csc(N3CCN(C(=S)Nc4ccccc4)CC3)n2)c1	sPLA2-III inh 19 | sPLA2 confirm inactive | BODIPY interf inactive
Cc1ccccc1S(=O)(=O)NCC[C@@H]1CC[C@H](NC(=O)C2CCC2)[C@H](CO)O1	none (no result: AI-2 QS modul, sPLA2-III inh, Rin1 Abl inh)
CNc1nn(-c2cccc(Cl)c2)nc1N	sPLA2-III inh 21.6 | sPLA2 confirm 35.2 | BODIPY interf inactive | BODIPY interf DR inactive
CCOC(=O)c1ccc(NC(=S)Nc2cccc(N)n2)cc1	sPLA2-III inh 22.1 | sPLA2 confirm 22.0 | BODIPY interf inactive
CC(C)C(=O)Nc1ccc(C(=O)NNC(=S)NC(=O)c2cccs2)cc1	none
CCCCn1c(N)c(N(CCOC)C(=O)c2ccc(F)c(S(=O)(=O)N3CCOCC3)c2)c(=O)[nH]c1=O	sPLA2-III inh 20.0 | sPLA2 confirm inactive | BODIPY interf inactive
COC(=O)CCn1[nH]c(=O)c2ccccc2c1=O	sPLA2-III inh 24.4 | sPLA2 confirm inactive | BODIPY interf inactive
CCOC(=O)c1cnc2ccc(OC)cc2c1NCc1ccccc1	none
CSC1=N/C(=C/c2cccnc2)C(=O)N1Cc1ccc(Cl)cc1	sPLA2-III inh 32.5 | sPLA2 confirm inactive | BODIPY interf inactive
C[C@@H]1CN([C@@H](C)CO)S(=O)(=O)c2ccc(-c3ccc(C(=O)N(C)C)cc3)cc2O[C@H]1CN(C)C(=O)C1CCCCC1	none (no result: AI-2 QS modul, sPLA2-III inh, Rin1 Abl inh)
O=C(C[C@H]1C=C[C@@H](NC(=O)c2cccc(F)c2)[C@@H](CO)O1)NCCN1CCCC1	none (no result: AI-2 QS modul, sPLA2-III inh, Rin1 Abl inh)
O=C(Cc1n[nH]c(=O)c2ccccc12)Nc1ccc(-c2nnc3n2CCCCC3)cc1	none
CCOC(=O)N1CCN(c2ccccc2OC)CC1	none
CCn1c(-c2cc(Cl)ccc2OC)n[nH]c1=S	none
CCSc1nnc(NC(=O)CSc2nnc(CNC(=O)c3cc(OC)c(OC)c(OC)c3)o2)s1	none
CN1CCN(NC(=O)c2cccc(Br)c2)CC1	sPLA2-III inh 21 | sPLA2 confirm inactive | BODIPY interf inactive
CCOc1ccc(CNC(=O)c2ccco2)cc1	none
